Experimental data as given in ChEMBL document CHEMBL3988442, “University of Dundee, Small-Polar-MMV Screening Library” (2021).
Out of some 48,000 compounds screened, about 13,000 (27%) showed an effect of 50% or more. This is one part of the list.

Tested on: Wolbachia pipientis
Experiment: Anti-Wolbachia Cell-Based Screen
Type: functional
Set-up: scale not given: in the data most compounds retested in dose-response had high values
Conditions: 5 µM

SMILES	Percent Effect
CC(C)CCN1CC2(CCN(C(=O)C3(C)CCCCO3)CC2)OC1=O (stereo not drawn)	-6.368%
CC(C(=O)N1CCc2ccccc21)N1CCc2cncnc2C1 (stereo not drawn)	1.414%
O=C(O)C1(Oc2ccc(Cl)cc2)CCN(C2CCOCC2)CC1	109.8%
COC1CCN(C(=O)C2CCCC2)CC(=O)N(C)c2ccccc21 (stereo not drawn)	111%
CC(=O)N1CCC(c2nccnc2-c2ccc(F)cc2)CC1	97.61%
Cc1cc(N(C)Cc2cc(C)on2)n2nc(C)c(C)c2n1	-5.11%
CNC(=O)c1ccc(C2CN(C(=O)c3coc(C)n3)CCO2)nc1 (stereo not drawn)	128.9%
COc1ccc(CN2CCCn3cnc(COC(C)C)c3C2)cc1.O=C(O)C(F)(F)F	23.92%
OC(CNC1CCSCC1)c1cccc(OCc2ccccc2)c1 (stereo not drawn)	91.01%
CC(=O)N1Cc2ccccc2OC2(CCN(C(=O)C3CC3)CC2)C1	187.7%
CCNc1cc2c(nn1)CCN(C(=O)c1c(C)noc1C)C2	134.6%
Cc1noc(C)c1CNC(=O)C1(NS(C)(=O)=O)CCCCC1	-47.58%
Cc1nn(C)cc1CNC(=O)c1cn(CCC2CCCCN2)nn1 (stereo not drawn)	3.544%
COc1ccc([C@@H]2CN(c3cc(OC)nc(N)n3)C[C@H]2N(C)C)cc1	-18.13%
Cc1[nH]c(=O)[nH]c(=O)c1CN1CCCC(CCc2ccccc2)C1 (stereo not drawn)	-19.89%
COCCn1ccnc1C1CCCN(C(=O)CSCC2CC2)C1 (stereo not drawn)	-1.205%
Cc1cc(C2CCCN(CCc3ccc4c(c3)CCO4)C2)n[nH]1 (stereo not drawn)	104%
CN1CCc2onc(Cn3cccc3)c2C1.O=C(O)C(F)(F)F	-7.222%
c1cncc(CN2CCC(NCCc3ccc4c(c3)CCO4)CC2)c1	11.75%
O=C(NCC(O)c1ccsc1)Nc1cccs1 (stereo not drawn)	136.4%
O=C(NC1CCC(C(=O)N2CCSCC2)CC1)N1CCC1 (stereo not drawn)	3.195%
Cc1nc(C)c(CC(=O)N2CCC(c3ccn4nccc4n3)CC2)s1	148.4%
CN(C)C(=O)[C@H]1CO[C@H]2CCN(c3ncc(F)cn3)C[C@H]2C1.O=C(O)C(F)(F)F	120.2%
CCC(C)N(Cc1cccnc1)C(=O)CCSC (stereo not drawn)	-1.177%
CN(Cc1ccccc1NCc1cccnc1)C(=O)c1cccs1	7.108%

SMILES	Percent Effect
CCn1ncnc1C(C)NC(=O)Cc1cc2c(cc1Cl)OCCO2 (stereo not drawn)	1.538%
CS(=O)(=O)N1C[C@@H]2COC[C@@H](CC(=O)N3CCCO3)[C@@H]2C1	-9.708%
CN(C)c1ccc(C(=O)N2CCCCC2CC(N)=O)c(F)c1 (stereo not drawn)	-10.13%
CCCc1ccc(CN2CCN(c3ncccn3)[C@@H]3CS(=O)(=O)C[C@@H]32)o1	-1.361%
Cc1ccc(C(=O)N(Cc2ccc(F)cc2)C2CC2)c(=O)[nH]1	-2.478%
CC(C)N1CCc2c(CNC(=O)c3nccn3C)cncc2C1.Cl.Cl.Cl	1.546%
O=C(O)C(F)(F)F.c1ncn(Cc2cn3c(n2)CN(CC2CCCC2)CC3)n1	-2.888%
O=C(C[S+]([O-])Cc1csc(C2CCCC2)n1)NC1CCCC1 (stereo not drawn)	-2.557%
COc1cccc2c1OCC(C(=O)N1CCN(C3CCSCC3)CC1)C2 (stereo not drawn)	-19.41%
CNc1ccc(CC2CCCN(C(=O)c3cnccn3)C2)nn1 (stereo not drawn)	132.6%
Cc1noc(C(C)C)c1C(=O)NCCCN1CCCCCC1=O	122%
Cc1ccn(-c2ccc(N3CCCN(Cc4ccccc4)CC3)nn2)n1	1.996%
CC(C)Nc1nc2c(s1)C(=O)CN(C(=O)NCc1ccccc1)C2	95.64%
Cn1cncc1CN1CCC2(CC1)CCN2c1ncccn1	0.5048%
Cc1n[nH]c(C2CN(CCc3cccs3)CCO2)n1 (stereo not drawn)	117.1%
NCC1CN(Cc2cn(CCC(N)=O)c3ccccc23)CCO1 (stereo not drawn)	-15.16%
COCCN1CCc2c(c(COc3cccnc3)nn2C)C1.O=C(O)C(F)(F)F.O=C(O)C(F)(F)F	96.91%
Fc1ccc(CN2CCCC2c2cncc(-n3ccnc3)n2)cc1 (stereo not drawn)	-7.107%
O=C(c1ccc2c(c1)CCC2)N1CCN(c2ccc(Cl)cn2)CC1	-15.66%
CCOc1ccc(C(=O)CCC(=O)NCc2cncn2CC)cc1C	-8.028%
O=C(N1CCC(Oc2ccncc2)C1)C1(c2ccccc2F)CC1 (stereo not drawn)	-11.14%
CCOc1ncnc2c1CCN(S(=O)(=O)C1CC1)CC2	10.58%
Cc1c(I)cccc1C(=O)NCC1(CO)CC1	-20.46%
Cc1ccccc1C(=O)NC[C@@H]1CCN(C(=O)C2(O)CCCC2)C[C@H]1O	-6.733%
O=C(CCNS(=O)(=O)c1ccc2c(c1)CCCC2)NCc1ccoc1	1.514%

SMILES	Percent Effect
O=S(=O)(Cc1ccccc1)NCC1CCN(c2cnccn2)CC1	-2.116%
N[C@@H]1CC[C@H](C(=O)NCCn2cc(Cl)cn2)C1	-5.887%
CN1CC(c2ccccc2)CC12CCN(C(=O)c1ccc(Cl)cc1)CC2 (stereo not drawn)	-14.14%
O=C(NCc1ccncc1)c1nc2c(o1)CN(C(=O)c1cccnc1)C2.O=C(O)C(F)(F)F.O=C(O)C(F)(F)F	0.8995%
Cc1ccc(C(=O)NCC(O)CN2CCCC2=O)c(C)c1 (stereo not drawn)	-3.657%
NC(=O)CN1CC2(CCC1=O)CCN(Cc1ccc(F)cc1Cl)CC2	0.9976%
Cc1cccc(-c2noc(CN3CC(n4cccn4)C3)n2)c1	120.1%
NC(=O)CC1CCN(C(=O)c2cnc(-c3ccccc3F)s2)CC1	1.886%
O=C(NCCc1ccccc1Cl)NCC1(O)CCSC1 (stereo not drawn)	5.482%
CCC(=O)N(C)C1CCN(Cc2ncc(C)c(OC)c2C)CC1	9.191%
COc1ccsc1C(=O)N1CCCC1c1c(C)nn(C)c1OC (stereo not drawn)	-20.58%
CC(C)N(C)C(=O)c1coc(CN2CCN(c3ccccc3F)CC2)n1	-13.9%
Cc1csc(NC(=O)CN2CCc3nn(C)c(=O)cc3C2)n1	-32.21%
Cc1ccc(C2=CCN(C(=O)C3CCN(C)C(=O)C3)CC2)cc1 (stereo not drawn)	92.67%
COc1c(CNCc2ccccc2-n2ccnc2)c(C)nn1C	-0.9457%
CCn1c(N)nc2cc(C(=O)NCCc3sccc3C)cnc21	9.086%
COc1cccc(N2CCN(Cc3nccn3C(C)C)CC2=O)c1	98.08%
Cc1cc(CN2CCN(C(=O)NC(C)c3cccnc3)CC2)on1 (stereo not drawn)	-9.533%
COCCN1CCN(CCCS(C)(=O)=O)CC1C (stereo not drawn)	0.5325%
COc1ccc(S(=O)(=O)NCCC(O)c2ccccc2)c(C)c1 (stereo not drawn)	8.858%
NC(=O)CN1CCC(NC(=O)N2CCCC2c2ccsc2)CC1 (stereo not drawn)	-19.01%
CC(=O)N1CC(=O)N(c2cnn(C)c2)CC12CCN(Cc1ccsc1)C2.O=C(O)C(F)(F)F.O=C(O)C(F)(F)F (stereo not drawn)	4.027%
COc1ccc(C(C)NC(=O)Nc2nccs2)cc1OC (stereo not drawn)	-9.507%
